Reference: PubChem BioAssay AID1159580 (chemical genetic matrix, 2015)
Values joined by “and” are separate entries in the source; they are usually repeats but may differ in a detail not shown here. Identical values can stand only once. Hit rate of the full screen: of about 5,500 compounds, about 2,000 (36%) were called active. About 18% were inconclusive and are not listed. No stated cut-off is given here; in the data, active means normalized growth mostly below about 0.91 (no sharp cut-off); inconclusive means no clear call, values can overlap the other calls; inactive means mostly above about 0.92. Some of the results follow.

Assay: chemical genetic growth profiling, strain panel (AID 1159580);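 further: tested at 20 µM; growth read once vehicle control cultures reached saturation at 30 °C; 1 = growth at the plate median or of vehicle wells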
Settings: S. cerevisiae deletion strains, growth OD

Measured: normalized growth

CCN(CC)CCCC(C)Nc1ccnc2cc(Cl)ccc12 (configuration not stated)
inactive: locus YAL013W, strain DEP1, stronger effect = lower value 1.02 and 1.01 | locus YAL021C, strain ccr4, stronger effect = lower value 1.04 | locus YAL026C, strain drs2, stronger effect = lower value 1.02 | locus YAL030W, strain snc1, stronger effect = lower value 1.02 | locus YAL040C, strain CLN3, stronger effect = lower value 1.01 | locus YBL061C, strain skt5, stronger effect = lower value 1.03 | locus YBR009C, strain hhf1, stronger effect = lower value 1.01 | locus YBR021W, strain FUR4, stronger effect = lower value 0.976 | locus YBR023C, strain chs3, stronger effect = lower value 1.03 | locus YBR171W, strain sec66, stronger effect = lower value 1.05 | locus YBR229C, strain ROT2, stronger effect = lower value 1.01 | locus YBR231C, strain swc5, stronger effect = lower value 1.03 | locus YBR279W, strain paf1, stronger effect = lower value 1.02 | locus YCL011C, strain gbp2, stronger effect = lower value 1.04 | locus YCL016C, strain dcc1, stronger effect = lower value 1.03 | locus YCL029C, strain bik1, stronger effect = lower value 1.01 | locus YCL061C, strain MRC1 (second series), stronger effect = lower value 1.01 | locus YCL069W, strain vba3, stronger effect = lower value 1.03 | locus YCR088W, strain abp1, stronger effect = lower value 1.02 | locus YDL005C, strain med2, stronger effect = lower value 1.03 | locus YDL035C, strain GPR1, stronger effect = lower value 0.995 | locus YDL040C, strain nat1, stronger effect = lower value 1.03 | locus YDL074C, strain BRE1, stronger effect = lower value 1.04 | locus YDL101C, strain DUN1, stronger effect = lower value 1.04 | locus YDL134C, strain PPH21, stronger effect = lower value 0.985 | locus YDL185W, strain tfp1, stronger effect = lower value 1 | locus YDL192W, strain arf1, stronger effect = lower value 1 | locus YDR001C, strain nth1, stronger effect = lower value 1.03 | locus YDR069C, strain doa4, stronger effect = lower value 0.998 | locus YDR101C, strain arx1, stronger effect = lower value 0.993 | locus YDR137W, strain rgp1, stronger effect = lower value 1.06 | locus YDR159W, strain sac3, stronger effect = lower value 1.06 | locus YDR162C, strain NBP2, stronger effect = lower value 1.01 | locus YDR195W, strain ref2 1.07 | locus YDR297W, strain sur2, stronger effect = lower value 1.03 | locus YDR318W, strain mcm21, stronger effect = lower value 1.02 | locus YDR334W, strain swr1, stronger effect = lower value 1.03 | locus YDR335W, strain msn5, stronger effect = lower value 1.03 | locus YDR363W, strain ESC2, stronger effect = lower value 1.01 | locus YDR388W, stronger effect = lower value 1.01 | locus YDR392W, strain spt3, stronger effect = lower value 0.937 | locus YDR502C, strain sam2, stronger effect = lower value 0.995 | locus YEL003W, strain gim4, stronger effect = lower value 1.03 | locus YEL037C, strain rad23, stronger effect = lower value 1.03 | locus YEL061C, strain CIN8 (second series), stronger effect = lower value 1.03 | locus YEL061C, strain CIN8, stronger effect = lower value 1.01 | locus YER002W, strain NOP16, stronger effect = lower value 0.994 | locus YER015W, strain faa2, stronger effect = lower value 1.03 | locus YER016W, strain bim1, stronger effect = lower value 1 | locus YER110C, stronger effect = lower value 1.02 | locus YER111C, strain swi4, stronger effect = lower value 1.04 | locus YER155C, strain BEM2 (second series), stronger effect = lower value 0.966 | locus YER155C, strain BEM2, stronger effect = lower value 1.01 | locus YER167W, strain BCK2, stronger effect = lower value 1.01 | locus YFR010W, strain ubp6, stronger effect = lower value 1.03 | locus YGL078C, strain dbp3, stronger effect = lower value 1.02 | locus YGL086W, strain mad1, stronger effect = lower value 0.996 | locus YGL167C, strain pmr1, stronger effect = lower value 1.04 | locus YGL173C, strain kem1, stronger effect = lower value 1.04 | locus YGL227W, strain vid30, stronger effect = lower value 1.03 | locus YGL240W, strain doc1, stronger effect = lower value 1.03 | locus YGL248W, strain PDE1, stronger effect = lower value 1.04 | locus YGL253W, strain hxk2, stronger effect = lower value 1.01 | locus YGR135W, strain pre9, stronger effect = lower value 1.04 | locus YGR252W, strain gcn5, stronger effect = lower value 1.02 | locus YHR013C, strain ard1, stronger effect = lower value 0.965 | locus YHR027C, strain rpn1, stronger effect = lower value 1.03 | locus YHR030C, strain SLT2, stronger effect = lower value 1 and 0.96 | locus YHR079C, strain IRE1 (second series), stronger effect = lower value 1.01 | locus YHR079C, strain IRE1, stronger effect = lower value 0.961 | locus YHR094C, strain hxt1, stronger effect = lower value 1.01 | locus YHR129C, strain ARP1, stronger effect = lower value 1.02 | locus YHR142W, strain chs7, stronger effect = lower value 1.04 | locus YHR200W, strain rpn10, stronger effect = lower value 1.01 | locus YIL066C, strain RNR3, stronger effect = lower value 1.02 | locus YIL073C, strain SPO22, stronger effect = lower value 1.01 | locus YIL125W, strain kgd1, stronger effect = lower value 1 | locus YIR030C, strain dcg1, stronger effect = lower value 1 | locus YJL092W, strain hpr5, stronger effect = lower value 1.02 | locus YJL095W, strain BCK1 (second series), stronger effect = lower value 1.03 | locus YJL095W, strain BCK1, stronger effect = lower value 1.07 and 0.962 | locus YJL115W, strain asf1, stronger effect = lower value 1.05 | locus YJL129C, strain trk1, stronger effect = lower value 1.02 | locus YJL134W, strain LCB3, stronger effect = lower value 1.01 | locus YJL154C, strain vps35, stronger effect = lower value 1.02 | locus YJL164C, strain tpk1, stronger effect = lower value 1.02 | locus YJL166W, strain qcr8, stronger effect = lower value 1 | locus YJL168C, strain set2, stronger effect = lower value 1.01 | locus YJL187C, strain SWE1 (second series), stronger effect = lower value 1.05 | locus YJL187C, strain SWE1, stronger effect = lower value 1.03 | locus YJR043C, strain POL32, stronger effect = lower value 0.981 | locus YJR066W, strain TOR1, stronger effect = lower value 0.979
